Results from the supplement of paper PMC6555819.

Assays:
Experiment in all cases: PBM binding z-score (relative to random genomic background probes); higher = stronger binding; sequences stand for … in GC…GCGATTGACAGCGTAGAATGAAGG
[1] = tested on: RARb homodimer (NR concentration 270 nM)
Summary of the method: (§1)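 Each nuclear receptor dimer, without ligand, was incubated for 1 h on custom Agilent 4×180K protein-binding microarrays. Binding was detected with antibodies against each partner (one per run), and scanned fluorescence was regression-normalized. The binding z-scores are referenced to random human genomic background probes.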

[2] = tested on: RARg:RXRa (NR concentration 270 nM, RXRa partner concentration 90 nM)
Summary of the method: as §1

[3] = tested on: RARg homodimer (NR concentration 270 nM)
Summary of the method: as §1

[4] = tested on: RXRa DBDmut IVT, anti-RXR (DBD mutation: RXRa K156A/R161A, NR concentration 90 nM)
Summary of the method: as §1

[5] = tested on: RXRa homodimer (NR concentration 180 nM)
Summary of the method: as §1

[6] = tested on: THRa:RXRa (NR concentration 90 nM, RXRa partner concentration 90 nM)
Summary of the method: as §1

[7] = tested on: THRa homodimer (NR concentration 90 nM)
Summary of the method: as §1

[8] = tested on: VDR homodimer (NR concentration 270 nM)
Summary of the method: as §1

Sequence | PBM binding z-score [1] | PBM binding z-score [2] | PBM binding z-score [3] | PBM binding z-score [4] | PBM binding z-score [5] | PBM binding z-score [6] | PBM binding z-score [7] | PBM binding z-score [8]
CGTCCAAGGTGAATGCTAGGTCAGTGAAAGCATT | 2.81 | 3.71 | 1.91 | -0.198 | 1.02 | 3.27 | 1.59 | -0.00133
CAAACTAGGTCACCGGAAGCTCAAAGTCCGCATG | 3.48 | 4.84 | 5.66 | 1.98 | 3.81 | 3.38 | 1.92 | 0.814
TAGCATAGGTCAGATCGGGCCAGTATACGCTATA | 2.53 | 3.8 | 3.77 | -0.503 | 2.97 | 4.24 | -1.1 | -0.438
ATATGTAGGTTACATCCGGGTCATGCAGGCTATG | 2.93 | 3.76 | 2.25 | 0.707 | 3.4 | 4 | 2.29 | 1.76
GGAACGAGGGTAAGTTGATAGCAGAGTTTGATGG | 0.494 | 0.154 | 0.437 | 0.818 | 0.178 | 0.12 | -0.196 | 0.755
GCTTACGGGACAAAGGTTATAGCATGAATAGAAT | 1.47 | 2.52 | 1.27 | 0.777 | 2.36 | 1.55 | -0.159 | 0.681
TCATATAGGTAAACAGGCGAAAGTCCGTAAGTTA | 0.187 | 0.299 | -0.00353 | 1.36 | 0.859 | 0.323 | -0.0757 | 0.216
AGTCAAAGTTCAGGACGAGGTGACGTAAAGCACG | 3.64 | 5.69 | 5.15 | 3.18 | 3.53 | 3.93 | 1.83 | 2.66
CCTACTGGGCCATTCAGAGCTCATTGATCATATG | -0.346 | -0.434 | -0.184 | 0.0203 | -0.591 | -0.578 | -0.449 | -0.387
TAGACTAGGTCATGCGGGCCAGTATAGTGTCGGC | 2.66 | 3.38 | 4.13 | 0.0121 | 2.73 | 2.84 | 0.705 | 0.756
ATCTCTCGGTAAAGATAGTTCAGTGAATGCAAAT | 1.07 | 0.757 | 0.753 | -0.259 | 0.154 | 0.376 | 0.031 | 0.334
CGAACTAGGTCACCGGAAGGTCAAAGTCCGCATG | 5.45 | 8.27 | 7.14 | 2.43 | 6.38 | 4.36 | 2.81 | 4.01
TCGAGTAGGTTAGTCGGTGCATTCAGCCAACATA | -0.0982 | -0.434 | -0.407 | 0.415 | -0.152 | -0.374 | -0.377 | 0.902
CCTAGCATGCCAGGGTCACTCAAGCATTTCGCTT | 2.54 | 2.81 | 2.01 | 0.413 | 3.35 | 2.95 | 1.01 | 0.827
GCTGCTAGGTCAGGTTGGTTAGCTAACGGGTACG | 2.43 | 2.43 | 3.37 | 0.744 | 0.769 | 1.77 | 0.549 | 0.682
ACTAGCAGGCCAAGTTTGGGTCACTAAAACAAAG | 2.17 | 2.1 | 1.53 | -0.281 | 0.88 | 2.52 | 0.917 | 0.383
CATACAAGGTCAGCTAGGCCAGAGTAGGGACGGC | 3.83 | 5.19 | 5.79 | 2.04 | 4.4 | 3.54 | 1.97 | 1.65
CAAACTAGGCCAAGAGGTCAAAGTCCGCTTCCCG | 4.79 | 5.84 | 5.21 | 2.07 | 6.52 | 3.75 | 1.81 | 3.94
ATCGAAAGGTCGACGAAGTGAGTATACACCGTTT | 2.14 | 3.86 | 3.83 | 0.645 | 3.75 | 1.79 | -0.48 | 0.3
CCAGGCAGGTGAAAGGTAACTCAGTCTGGTACGC | 0.447 | 0.784 | 0.255 | -0.641 | 1.53 | 0.824 | -0.15 | -0.0369
CCTACTGGGCCATTCAGAGGTCATTGAGCATATG | 4.08 | 4.6 | 3.1 | 0.996 | 3.54 | 3.27 | 1.22 | 3.44
CCTTACGGGTCACGACGTTATAGCACGACGAGCG | 3.34 | 5.56 | 5.15 | 0.951 | 6.26 | 2.99 | 0.181 | 0.722
CCTCGGAGGACAGAAGGTCAGAGTTGTCCGCTTT | 3.6 | 3.24 | 2.91 | 0.56 | 1.73 | 2.08 | 0.133 | 0.396
GATACAGCGTCAGCTAGAGGCCAGAGTATGGAAA | -0.524 | -0.0653 | 0.0489 | -0.648 | -0.444 | -0.787 | -0.942 | -0.804
TCGAGTAGGTTACCAATGGGGCATCCAGCTTTCT | 0.918 | 1.39 | 0.452 | -0.00896 | 0.647 | -0.146 | -0.638 | -0.823
AGTCAAATTTCAGGACGAGGTAACGTAAAGCACG | 0.179 | 0.276 | 0.438 | -0.237 | 0.24 | 2.29 | 1.82 | 0.197
TCTTGGAGGACACGAAAGGTCAGAGCTCGACATC | 4.63 | 5.1 | 5.47 | 1.26 | 4.25 | 3.89 | 1.31 | 1.48
CTCGAAAGGTCGTGCTCAGGTGAGTATCCCAAAC | 2.88 | 5.08 | 3.47 | 2.02 | 4.66 | 4.05 | 1.22 | 0.742
